Source: PubChem BioAssay (National Center for Advancing Translational Sciences (NCATS))
DT40 TDP1 no CPT = qHTS for Inhibitors of human tyrosyl-DNA phosphodiesterase 1 (TDP1): qHTS in cells in absence of CPT; DT40 Tdp1-/- hTDP1 cells, no CPT, ATP luminescence, 48 h; Potency, µM (titrated, usually from 46.2 µM), inactives show at the highest dose activity change, negative = growth inhibition, most hits filed as inhibitors; 420,000 compounds, 15% hits; AID 686978, 2013; further: potency means the concentration at half of the fitted maximal effect; nearly all actives have a fitted effect of over 55% in size
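Chicken DT40 Tdp1-/- cells stably complemented with human TDP1 were seeded at 400 cells/well with DMSO in place of 20 nM camptothecin. After compound pinning, cells grew at least 48 hr at 37 °C; viability read by CellTiter-Glo luminescence.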
IL1B secr inh = blocks inflammasome-driven IL-1 beta release | 360,000 compounds, 4.7% hits | THP-1 LPS/ATP IL-1B secretion, AlphaLISA, 16 h; hits give low values | activity change, % at 57.5 µM | AID 743279; in the data active means activity change below about -50%; inconclusive means mostly about -30% to -49%
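Secreted IL-1B measured by AlphaLISA bead assay after 16 h compound exposure of THP-1 cells; compounds (final up to 57.5 uM) added 1 h before LPS (250 ng/mL) and ATP (1.25 mM) stimulation; lower signal means less secretion.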
HT1080-NT tox = kills 2HG-producing HT-1080-NT fibrosarcoma cells; HT-1080-NT fibrosarcoma viability, CellTiter-Glo ATP luminescence, 48 h; 360,000 compounds, 1.6% hits; AID 686970; Potency, µM (series often up to 46.1 µM), for inactives: at the top dose activity, negative = less viability, actives largely listed as cytotoxic;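 further: NT is the 2HG producing partner of a matched IDH1 knockdown line; potency means the concentration at half of the fitted maximal effect; 0% = DMSO-treated cells and -100% = media-only wells without cells; nearly all actives have a fitted effect of over 55% in size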
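Read-out is CellTiter-Glo luminescence after 10 minutes at room temperature, following 48 hours' compound treatment of HT-1080-NT cells (750 cells/well, RPMI, 5% FBS, 37 degrees C).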
DT40 TDP1 CPT = growth inhibition of DT40 Tdp1-/-;hTDP1 cells with camptothecin (screen for TDP1 inhibitors); chicken DT40 Tdp1-/-;hTDP1 cells + 20 nM CPT, ATP luminescence, 48 h; Potency, µM (doses to about 46.2 µM), for inactives: top-dose activity change, negative = growth inhibition, actives largely listed as inhibitors; 420,000 compounds, 12% hits; further: potency means the concentration at half of the fitted maximal effect; nearly all actives have a fitted effect of over 55% in size
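Chicken DT40 Tdp1-/- cells complemented with human TDP1, 400 cells/well, exposed to compounds plus 20 nM camptothecin for at least 48 h at 37 C; viability read as ATP content by CellTiter-Glo luminescence.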
ELG1 DNA repair = blocks ELG1-dependent DNA repair in HEK293T cells. HEK293T ELG1-luciferase reporter, luminescence, 16 h; DNA damage induced by 5-fluorouridine. Potency, µM (highest dose often 46.1 µM), for the others: at the highest dose activity change, negative = inhibition, hits mostly inhibitors. 330,000 compounds, 2.3% hits. AID 504467; further: potency means the concentration at half of the fitted maximal effect; nearly all actives have a fitted effect of over 55% in size
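Reporter activity after DNA damage by 5-fluorouridine is monitored. Compound-treated cells incubate 16 hr at 37 °C, then ONE-Glo is added for 30 min before luminescence reading.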
HT1080 IDH1KD tx = kills HT-1080 cells with IDH1 knockdown. HT-1080 IDH1 knockdown viability, ATP luminescence, 48 h. Potency, µM (top dose mostly 46.1 µM), for the others: at the highest dose activity, negative = toxicity, hits mostly cytotoxic. 360,000 compounds, 2% hits. AID 686971;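 further: potency means the concentration at half of the fitted maximal effect; 0% = DMSO wells and -100% = cell-free medium wells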
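CellTiter-Glo luminescence after 48 h compound exposure at 37 degrees C of IDH1-knockdown HT-1080 cells in 5% FBS RPMI. %Activity scaled between DMSO wells and cell-free media wells, with curves fitted and assigned curve classes.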
* = called active by the depositor; ? = inconclusive; / = no result given. Shown are actives, neighbours in structure and some others; about 19% of the full set was active somewhere. Unless noted, the call rests on the fitted dose curve; in most records, active means well fitted curve in the direction sought with a large enough effect; inconclusive means small, poorly fitted or top-dose-only effect, or another doubt; inactive means no such curve, though single readings can be large; an effect the other way counts as inactive or inconclusive. Unless noted, on the % scale 0 is the no-effect control and ±100 the full control effect.

SMILES	DT40 TDP1 no CPT	IL1B secr inh	HT1080-NT tox	DT40 TDP1 CPT	ELG1 DNA repair	HT1080 IDH1KD tx
CCc1ccc(S(=O)(=O)NCc2nc3cccnc3n2Cc2ccccc2Cl)cc1	15µM*	/	/	?	/	/
CC(C)(C)NC(=O)CN(Cc1ccc2c(c1)OCO2)C(=O)CNS(=O)(=O)c1ccccc1	-13%	18	5%	-4%	-11%	13%
CCc1c(C2CC2)ncn1Cc1cccc(-c2ccccc2)c1	1.8µM*	-60*	21µM*	1.8µM*	/	16µM*
Cc1ccc(Sc2ccc(N3CCC(C(=O)Nc4ccc(Cl)cc4)CC3)nn2)cc1	18µM*	/	/	15µM*	/	/
CC(NC(=O)c1ccc(C#N)cc1)C1CC2CCC1C2 (stereo unspecified)	-15%	-16	-7%	-24%	1%	-8%
CCOC(=O)c1ccc(NC(=O)Cn2cnc3sc(C(=O)OCC)c(C)c3c2=O)cc1	-10%	/	/	-27%	/	/
CCCN1CCc2c(sc(NC(=O)c3ccc(S(=O)(=O)N(C)c4ccccc4)cc3)c2C(=O)NC)C1	?	-60*	?	?	23µM*	?
Cc1ccc(OCC(=O)NNC(=S)NC(=O)C(C)(C)C)c(Br)c1	18µM*	81	?	?	0%	?
CC1=C(C(=O)Nc2ccccc2C(F)(F)F)C(c2ccc(C)s2)NC(=S)N1 (stereo unspecified)	?	-30	-8%	4%	1%	-6%
N#CC1=C(N)Oc2n[nH]c(-c3cccs3)c2C1C1CCCCC1 (stereo unspecified)	?	-98*	?	?	2%	-25%
CC(=O)Nc1ccc(S(=O)(=O)N2CCC(C(=O)N[C@@H](C)C(=O)NC3CCCC3)CC2)cc1	7%	-12	1%	-9%	?	10%
C/C(CC(=O)NC1CCCCC1)=N\NC(=O)c1ccc(Br)cc1	-2%	15	-19%	3%	0%	-8%
CC1(C)NC(=O)N(CC(O)CN(c2ccccc2)S(=O)(=O)c2ccccc2[N+](=O)[O-])C1=O (stereo unspecified)	-6%	7	7%	9%	2%	22%
CCOC(=O)[C@]12CCC=C1N(Cc1ccc3c(c1)OCO3)C(=O)[C@H](CC(=O)N1CCC(c3ccccc3)CC1)C2	16µM*	?	-20%	?	/	?
COc1ccc(OC)c(S(=O)(=O)NC2CC(=O)N(c3ccc(C)c(C)c3)C2)c1 (stereo unspecified)	-24%	3	-5%	-25%	1%	-11%
COc1cccc(OC)c1C(=O)Nc1ccc(S(=O)(=O)Nc2nccc(C)n2)cc1	17%	/	/	1%	/	/
CCC(=O)N1CCc2cc(CNS(=O)(=O)c3ccccc3F)ccc21	3%	/	/	-25%	/	/
O=C(O)/C=C/C(=O)Nc1ccccc1C(=O)OCC(=O)c1ccc2c(c1)OCCO2	7%	-75*	-15%	-8%	?	-15%
CN(CCO)c1nc(-c2cccs2)nc2ccccc12	?	/	-24%	18µM*	/	-21%
COc1ccc(-c2[nH]c(-c3ccc(OC)c(OC)c3)nc2SCC(=O)Nc2ccccc2)cc1	?	/	/	16µM*	/	/
CCOC(=O)c1ccccc1NC(=O)c1sc2nc3n(c(=O)c2c1C)CCCC3	-5%	/	/	?	/	/
CCCCC[C@H](C)N1C[C@H](COCc2ccccc2)Oc2cc(N3CC[C@@H](N(C)C)C3)ccc2S1(=O)=O	?	-64*	21µM*	?	/	16µM*
Cc1ccc(-c2nnc(Nc3ccc(F)cc3)c3ccccc23)cc1S(=O)(=O)NC(C)C	9.2µM*	/	/	?	/	/
COc1ccc(CN(C(=O)c2nsc(Cl)c2Cl)C(C(=O)NC2CCCC2)c2ccc(C)cc2)cc1 (stereo unspecified)	15µM*	-22	-27%	12µM*	?	?
